# Measurements reported in PubChem BioAssay (EPA / NIEHS).
# Records with an inconclusive call do not appear. Calls of active or inactive are those of the source. The calls were made as follows: active = hit-call score of the fitted dose curve at least 0.9, where 1 is the maximum; inconclusive = response in the unintended direction; inactive = score below 0.9.
# Assay: TOX21_p53_BLA_p4_viability: Viability Assessment in the Tox21 HCT-116 p53 Agonism Beta-lactamase Assay, Phase 4 (AID 2283597);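 also: hits lower the luminescence signal meaning cytotoxicity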
# Text: TOX21_p53_BLA_p4 is a cell-based, single-readout assay that uses HCT116, a human intestinal cell line, […] in a 1536-well plate.TOX21_p53_BLA_p4_viability is an assay readout measuring cellular ATP content and detected with CellTiter-Glo Luciferase-coupled ATP quantitation.TOX21_p53_BLA_p4_viability used a type of viability reporter where loss-of-signal activity can be used to understand changes in the cell viability. Furthermore, this assay endpoint can be referred to as a secondary readout, because this assay has produced multiple assay endpoints where this one serves a viability function. To generalize the intended target to other relatable targets, this assay endpoint is annotated to the cell cycle intended target family, where the subfamily is cytotoxicity.
# Thawing Method: Place 14 mL of pre-warmed thaw medium into a 15 mL of conical tub. Remove the vial of cells to be thawed from liquid nitrogen and thaw rapidly by placing at 37C in a water bath with gentle agitation for 1-2 minutes. Decontaminate the vial by wiping with 70% ethanol before opening in a biological safety cabinet. Transfer the vial contents drop-wise into 14 mL of thaw medium in a sterile 15-mL conical tub. Centrifuge cells at 900 rpm for 4 minutes and resuspend in thaw medium. Transfer contents to the T75 tissue culture flask containing Thaw Medium and place flask in a humidified 37C/5% CO2 incubator. Switch to growth medium at first passage.Propagation Method: Aspirate medium, rinse once in DPBS, add 0.25% Trypsin/EDTA and swirl to coat the cell evenly. Add an equal volume of Growth Medium to inactivate Trypsin after 2-3 minutes incubation at 37C. Centrifuge cells at 900 rpm for 4 minutes and resuspend in growth medium. Cell should be passage or fed at least twice a week.Assay Protocol: Harvest cells from culture in growth medium and resuspend in assay medium. 2.2 Dispense 4000 cells/5 uL/well into 1536-well black/clear bottom plates using a Multidrop dispenser. After the cells were incubated at 37C for 5 hours, 23 nL of compounds dissolved in DMSO were transferred to the assay plate by a PinTool resulting in a 217-fold dilution. Incubate the plates for 16 hours at 37C, 5% CO2. Add 1 uL of 6X LiveBLAzer FRET B/G (CCF4-AM) Substrate Mixture to each well using a BioRAPTR dispenser and incubate the plates at room temperature for 2 hours. Measure fluorescence intensity at 460 and 530 nm emission and 405 nm excitation by an Envision detector. Data is expressed as the ratio of 460nm/530nm emissions. Add 4 uL of Cell-titer Glo to each well using BioRAPTR and incubate the plates at room temperature for […]. For cell viability readout that measures cytotoxicity, 4 ul/well of CellTiter-Glo reagent was added into the assay plates using a Flying Reagent Dispenser. After 30 min incubation at room temperature, the luminescence intensity in the plates was measured using a ViewLux plate reader.
Compound,outcome,AC50
CCCCC1C(=O)NC(=O)N(C2CCCCC2)C1=O (stereo not given),inactive,
N#Cc1cccc(C#N)c1,inactive,
CN1C[C@@H](NS(=O)(=O)N(C)C)C[C@@H]2c3cccc4c3c(cn4C)C[C@H]21,inactive,
O=NN1CCNCC1,inactive,
COCCC#N,inactive,
CC(C)CC(C)N (stereo not given),inactive,
CC(=O)O[C@H]1C[C@H](O[C@H]2[C@@H](O)C[C@H](O[C@H]3[C@@H](O)C[C@H](O[C@H]4CC[C@@]5(C)[C@H](CC[C@@H]6[C@@H]5C[C@@H](O)[C@]5(C)[C@@H](C7=CC(=O)OC7)CC[C@]65O)C4)O[C@@H]3C)O[C@@H]2C)O[C@H](C)[C@H]1O[C@@H]1O[C@H](CO)[C@@H](O)[C@H](O)[C@H]1O,,0.121 µM (active)
ClC(Br)Br,inactive,
CCOP(=S)(OCC)Oc1cc(Cl)c(Br)cc1Cl,,72.9 µM (active)
Nc1ccccc1-c1ccccc1,inactive,
[O]=[Cd],inactive,
COC(C)(C)CCC[C@H](C)C/C=C/C(C)=C/C(=O)OC(C)C,inactive,
C[N+](C)(C)C,inactive,
CC(O)C(=O)[O][Hg][c]1ccccc1 (stereo not given),,3.87 µM (active)
Nc1ccc(Cc2ccc(N)c(Cl)c2)cc1Cl,inactive,
O=C(Cl)/C=C/C(=O)Cl,inactive,
CCCCCCBr,inactive,
Oc1ccc2c3c1O[C@H]1[C@@H](O)C=C[C@H]4[C@H](C2)NCC[C@@]341,inactive,
CNC(=O)ON=C(CSC)C(C)(C)C,inactive,
CCOC(=O)c1ncn2c1CN(C)C(=O)c1c(I)cccc1-2,inactive,

Compound,outcome,AC50
CCCCCc1cc(O)c2c(c1)OC(C)(C)[C@@H]1CCC(C)=C[C@@H]21,,21.4 µM (active)
O=C(O)/C=C\C(=O)O,inactive,
CCCCC#N,inactive,
O=C1NCN(c2ccccc2)C12CCN(CCCOc1ccc(F)cc1)CC2,inactive,
COP(=S)(OC)Oc1ccc([N+](=O)[O-])cc1Cl,inactive,
CCCCC(=O)Cl,inactive,
CC[n+]1c(-c2ccccc2)c2cc(N)ccc2c2ccc(N)cc21,inactive,
CCCCCCI,inactive,
CN(C)c1ccc(N)cc1,inactive,
O=C(O)COc1ccccc1,inactive,
Clc1ccc(CO/N=C(\Cn2ccnc2)c2ccc(Cl)cc2Cl)c(Cl)c1,,33.4 µM (active)
CCOP(=S)(OCC)SC(CCl)N1C(=O)c2ccccc2C1=O (stereo not given),inactive,
[N-]=[N+]=CC(=O)OC[C@H](N)C(=O)O,inactive,
Oc1cccc(Cl)c1Cl,inactive,
C=CC[C@]1(O)CC[C@H]2[C@@H]3CCC4=CCCC[C@@H]4[C@H]3CC[C@@]21C,inactive,
O=C1C=CC(=O)C=C1,inactive,
O=[N+]([O-])c1cc(C(F)(F)F)c(Cl)c([N+](=O)[O-])c1Cl,,35.9 µM (active)
NC(=S)c1c(Cl)cccc1Cl,inactive,
O=NN1CCCCC1,inactive,
COC(=O)c1cncn1C(C)c1ccccc1 (stereo not given),inactive,
